Bioassay records deposited in PubChem by several laboratories.
This is a sample that favours compounds with a hit; in the whole collection about 3.3% have one here.
Bead autofluor = counter-screen for toxin protease inhibitors: compound fluorescence. AID 624483. 360,000 compounds, 3.1% hits. fluorescence intensity (concentration not given with the values). compound autofluorescence counterscreen, microsphere flow cytometry; active compounds read high; in the data active means fluorescence intensity above about 16000; inconclusive means no clear call, values can overlap the other calls
Anthrax LF prot = anthrax lethal factor protease inhibition. P15917. multiplex microsphere protease cleavage assay, LF. inhibition, % at 10 µM. 360,000 compounds, 0.12% hits
Target sequence (P15917 whole entry, looked up): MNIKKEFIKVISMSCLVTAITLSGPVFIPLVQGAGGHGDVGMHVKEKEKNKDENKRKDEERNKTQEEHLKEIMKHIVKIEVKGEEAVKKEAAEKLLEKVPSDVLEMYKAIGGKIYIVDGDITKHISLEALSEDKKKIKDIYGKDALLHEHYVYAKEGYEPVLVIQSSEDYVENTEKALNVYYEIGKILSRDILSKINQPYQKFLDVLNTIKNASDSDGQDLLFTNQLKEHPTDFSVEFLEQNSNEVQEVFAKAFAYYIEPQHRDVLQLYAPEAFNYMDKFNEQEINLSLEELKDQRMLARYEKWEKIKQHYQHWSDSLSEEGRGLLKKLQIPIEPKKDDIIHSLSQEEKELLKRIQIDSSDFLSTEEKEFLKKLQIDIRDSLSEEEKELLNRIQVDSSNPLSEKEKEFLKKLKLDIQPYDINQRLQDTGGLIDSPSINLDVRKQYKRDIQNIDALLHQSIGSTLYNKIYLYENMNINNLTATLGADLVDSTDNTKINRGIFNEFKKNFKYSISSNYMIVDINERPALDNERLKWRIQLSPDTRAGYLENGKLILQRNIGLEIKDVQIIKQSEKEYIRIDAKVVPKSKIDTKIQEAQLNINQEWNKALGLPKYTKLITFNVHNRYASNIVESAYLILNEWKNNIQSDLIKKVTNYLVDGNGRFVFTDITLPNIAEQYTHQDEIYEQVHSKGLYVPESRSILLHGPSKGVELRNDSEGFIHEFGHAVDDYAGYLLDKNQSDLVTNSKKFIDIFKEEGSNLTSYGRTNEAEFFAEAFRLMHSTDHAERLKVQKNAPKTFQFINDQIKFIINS
BoNT A protease = BoNT A light chain protease inhibition | AID 588499 | 360,000 compounds, 0.17% hits | inhibition, % at 10 µM | multiplex microsphere protease substrate cleavage, flow cytometry
BoNT F protease = inhibitors of Botulinum neurotoxin F light chain protease | Multiplex microsphere protease cleavage assay, flow cytometry | inhibition, % at 10 µM | 360,000 compounds, 0.22% hits | AID 588497; in the data active means inhibition above about 35%, passing the limit was not always enough; inconclusive means no clear call, values can overlap the other calls
SSB-PriA inh = K. pneumoniae PriA-SSBct interaction inhibition; AID 1272365; 430,000 compounds, 0.6% hits; inhibition, % at 33 µM; AlphaScreen SSBct-PriA binding, biotinylated peptide; in the data active means inhibition mostly above about 37%, no sharp cut-off; inactive means mostly below about 20%
MazEF act = activators of E. coli MazEF toxin-antitoxin RNase | P0AE70 | FAM/BHQ RNA-DNA oligo cleavage fluorescence, 5 h | activation, % at 20 µM | 350,000 compounds, 0.32% hits | AID 504720; in the data active means activation above about 50%
A number is an active result; i = inactive; ? = inconclusive; nt = no result given; + = active, no number. Unless noted, no stated cut-off is given here; in the data, active means inhibition above about 30%; inconclusive means no clear call, values can overlap the other calls; inactive means below that.

SMILES	Bead autofluor	Anthrax LF prot	BoNT A protease	BoNT F protease	SSB-PriA inh	MazEF act
O=C(c1cc(-c2ccco2)[nH]n1)N1CCC(S(=O)(=O)Cc2ccco2)C1 (configuration not stated)	nt	nt	nt	nt	i	nt
CCOC(=O)c1c(N=Cc2cccc(C)c2O)sc2c1CCN(C)C2	nt	nt	nt	nt	i	nt
N#Cc1nc(-c2ccccc2F)oc1N1CCCCCC1	nt	nt	nt	nt	86	nt
O=C(CNC(=O)c1ccccc1F)NC1CC1	19571	i	?	i	i	i
CC(C)(C)n1nc2c(c1NC(=O)CC1CCCCC1)CS(=O)(=O)C2	nt	nt	nt	nt	i	nt
Cn1nc(C2CCN(C(=O)c3cc(-c4ccco4)[nH]n3)CC2)n(C2CC2)c1=O	nt	nt	nt	nt	i	nt
O=C(Nc1ccc(N2CCN(C(=O)c3ccccc3)CC2)c(Cl)c1)c1ccc(Br)o1	23206	i	i	i	i	i
O=c1[nH]c(O)c(C=NC2CCCCC2)c(=O)[nH]1	i	37.3	i	?	i	i
CS(=O)(=O)N1CCC(C(=O)N(Cc2cccs2)C2CCOCC2)CC1	nt	nt	nt	nt	i	nt
CCn1cc(/C=C(/C#N)S(=O)(=O)c2ccccc2)cn1	23211	i	i	i	i	i
Nc1cc(=O)[nH]c(=S)n1-c1cccc(C(F)(F)F)c1	16135	i	i	i	i	i
O=C(Nc1ccccc1Cl)c1ccc(Nc2nc(-c3ccccc3)c3cc(Br)ccc3n2)cc1	nt	nt	nt	nt	i	nt
COc1ccccc1-n1c(CNC(=O)c2ccc(S(=O)(=O)N3CCOCC3)cc2)nnc1SCc1ccc(Br)cc1	nt	nt	nt	nt	i	nt
O=C(c1ccoc1)N1CCC(CNS(=O)(=O)c2cccc(C(F)(F)F)c2)CC1	nt	nt	nt	nt	i	nt
CCOC(=O)Cc1csc(NC(=O)CSc2nnc(-c3ccc(OC)cc3)n2C)n1	20591	i	?	i	i	i
Cc1ccc(C(=O)N2CCN(c3ccc(N4CCOCC4)nn3)CC2)cc1	i	i	i	i	i	i
Cc1ccc(N(C)C(=O)N2CCN(S(=O)(=O)c3ccc(C)c(C)c3)CC2)cc1	24506	i	i	i	i	i
N#Cc1c(N2CCCCC2)nc(N2CCCCC2)c2c1CCN(Cc1ccccc1)C2	18858	i	?	i	i	i
CCc1ccc(S(=O)(=O)Nc2cc(-c3cn4nc(OC)ccc4n3)ccc2C)s1	nt	nt	nt	nt	i	nt
CCNc1cc(NCCNC(=O)c2c[nH]c3ccccc23)nc(C)n1	nt	nt	nt	nt	i	nt
CCN(CC)c1ccc(/C=C(\C#N)C(N)=O)cc1	i	i	i	i	i	i
Clc1ccc(-c2nnc3sc(-c4ccccn4)nn23)cc1	nt	nt	nt	nt	i	nt
Cc1ccc(C(=O)O)cc1-c1ccc(/C=C2/NC(=O)N(c3ccccc3)C2=O)o1	23411	i	i	i	i	i
CCc1nnc(-c2ccc(NC(=O)c3ccc4c(c3)OCO4)cc2)o1	nt	nt	nt	nt	i	nt
CN1CCOc2ccc(N)cc2C1=O	nt	nt	nt	nt	i	nt
SMILES	Bead autofluor	Anthrax LF prot	BoNT A protease	BoNT F protease	SSB-PriA inh	MazEF act
CC(C)Cn1c(SCC(=O)c2ccc(Cl)s2)nnc1-c1ccco1	22317	i	i	i	i	i
COc1ccc(-c2csc(C)n2)cc1OC	23023	i	i	i	i	i
O=C(COc1ccc(Br)cc1)NN1C(=O)c2ccccc2C1=O	nt	nt	nt	nt	i	442
Cc1ccc(-c2nc(C#N)c(N3CCC(C)CC3)o2)cc1	i	i	i	i	i	i
c1ccc(OCc2nn3c(-c4ccncc4)nnc3s2)cc1	21442	i	i	i	i	i
Cc1ccc(C2=NN(CC(=O)NCc3ccco3)C(=O)CC2)cc1	i	i	i	i	i	i
CC(C)C(=O)Nc1ccc(C(=O)NNC(=O)NC2CCCCC2)cc1	17675	i	?	i	i	i
COc1cccc(Nc2nc(-c3ccccc3O)nc3ccccc23)c1	i	i	i	i	i	75
COc1ccc(NC(=O)CSc2nnc(-c3cccnc3)o2)cc1	21010	i	i	i	i	i
COc1ccc(-c2c(NC(=O)C(C)C)n(C)c3ccccc3c2=O)cc1	i	i	i	i	i	i
O=[N+]([O-])c1nn(-c2ccc3c(c2)OCCO3)n(O)c1=NC1CCCCCC1	i	i	i	i	55	i
CC1(C)Cc2ccccc2C(CCl)=N1	nt	nt	nt	nt	45	nt
CC(=O)CSc1nnc(-c2ccc(S(=O)(=O)N3CCOCC3)cc2)n1C	i	i	i	i	i	i
CCCNC(=O)C(=O)NCCc1ccc2c(c1)CCCN2CC	nt	nt	nt	nt	i	nt
O=C1C2C3C=CC(C3)C2C(=O)N1CC1CCCO1 (configuration not stated)	20157	i	?	i	i	i
Cc1ccc(S(=O)(=O)NCCn2ncccc2=O)s1	nt	nt	nt	nt	i	nt
COCCCNC(=O)c1cccn2c(=O)c3cc4ccccc4cc3nc12	24282	i	?	i	i	i
CC(=O)N1C2CCC1CC(S(=O)(=O)c1ccccc1)C2 (configuration not stated)	nt	nt	nt	nt	i	nt
Cc1ccc2c(c1)CCCN2C(=O)c1ccoc1C	21940	i	i	i	i	i
O=C1C=C(NCc2ccccc2)C2(CCCCC2)O1	22250	i	i	i	i	i
Cc1cc(NC(=O)Cc2cccs2)n(-c2nc3c(cnn3-c3cccc(C)c3C)c(=O)[nH]2)n1	nt	nt	nt	nt	i	nt
COc1ccc(OC)c(S(=O)(=O)Nc2cnc(-n3nc(C)cc3C)nc2)c1	nt	nt	nt	nt	i	nt
CNC(=O)C(=O)NC[C@]1(O)CCCc2cc(OC)ccc21	nt	nt	nt	nt	i	nt
CC1(C)Cc2ccccc2-c2nnc(SCC(=O)N3CCc4ccccc43)n21	24428	i	i	i	i	i
O=C(NCc1ccccn1)Nc1cccc(NC(=O)NCc2ccccn2)c1	22604	i	i	i	i	i
SMILES	Bead autofluor	Anthrax LF prot	BoNT A protease	BoNT F protease	SSB-PriA inh	MazEF act
CCCCN1C(=O)/C(=C/C=C2/CC(C)(C)CN2C)SC1=S	i	i	i	i	i	118
O=C(CSc1ccc(F)cc1)N1CCN(c2cc(C(F)(F)F)ncn2)CC1	nt	nt	nt	nt	i	nt
CCCC(C)C(=O)Nc1nc(C)c(-c2csc(Nc3cc(OC)ccc3OC)n2)s1 (configuration not stated)	i	i	i	i	47	i
COc1ccc(OC)c(Nc2nc(CC(=O)NCc3ccncc3)cs2)c1	nt	nt	nt	nt	i	nt
COc1ccc(-n2c(=O)cc(N3CCN(c4ccccc4)CC3)[nH]c2=O)cc1	i	i	i	i	i	i
COC(=O)C1=C(C)N(Cc2ccco2)C(=O)/C1=C\c1ccc(N(C)C)cc1	i	i	i	i	i	+
